Where a SMILES comes first, the peptide text is derived from it. Bridges are numbered along the chain shown (N, C = ends). [ ]: non-standard residue; d: D form. The star is where a group is joined. Heptanoyl(5-Me) = CCC(C)CCCC(=O)*; Dab = NCC[C@H](N)C(=O)O

The assay can be described thus: survival rescue of mitochondrial mutant cells in low glucose, primary screen, MELAS cybrids, Rieske KO mouse fibroblasts, CellTiter-Glo (AID 1508586).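 Also: test concentration not given here; z relative to plate mean and SD of compound and empty wells.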 Conditions: Rieske KO mouse fibroblast survival, CellTiter-Glo 72 h. A general note: ATP-based viability assays read luminescence as a measure of living cells.
The compound `C=CCn1nc(C(=O)N2CCCC2)c2c1CCC(NCc1ccccc1OC(F)(F)F)C2` (configuration not stated) showed a z-score of 0.327.

`C=Cc1c(C)c2cc3nc(cc4[nH]c(cc5nc(cc1[nH]2)C(C)=C5CCC(=O)O)c(CCC(=O)OC)c4C)[C@@]1(C)C3=CC=C(C(=O)OC)C1C(=O)OC` (some centres not stated) gave a z-score of 1.33.

As for `N[C@@H](C(=O)N[C@@H]1C(=O)N2C(C(=O)O)=C(Cl)CC[C@H]12)c1ccccc1`, the z-score was -0.0591.

Take `CCC(C)CCCC(=O)N[C@@H](CCN)C(=O)N[C@H](C(=O)N[C@@H](CCN)C(=O)N[C@H]1CCNC(=O)[C@H]([C@@H](C)O)NC(=O)[C@H](CCN)NC(=O)[C@H](CCN)NC(=O)[C@H](CC(C)C)NC(=O)[C@@H](CC(C)C)NC(=O)[C@H](CCN)NC1=O)[C@@H](C)O` (stereo partly drawn) ({Heptanoyl(5-Me)}-[Dab]T[Dab][Dab][Dab][dL]L[Dab][Dab]T; lactam 4-C): the z-score worked out at 0.188.

For the compound `C[C@H](Cc1cc2c(c(C(N)=O)c1)N(CCCO)CC2)NCCOc1ccccc1OCC(F)(F)F`, the z-score is -0.901.

In turn, `Cc1cc(-c2cc3c(n(C)c2=O)CCN(Cc2ccc(Sc4nncn4C)o2)C3)ccc1F` returned a z-score of -0.369.

`Nc1nc(NC2CC2)c2ncn([C@H]3C=C[C@@H](CO)C3)c2n1` returned a z-score of -0.0348.

`CC(=O)[C@@]12OC(C)(c3ccccc3)O[C@@H]1C[C@H]1[C@@H]3CCC4=CC(=O)CC[C@]4(C)[C@H]3CC[C@@]12C` (some centres not stated): the z-score was found to be 1.8.

With `CC=C(C)C(=O)O[C@H]1[C@H](OC(C)=O)C2(CO)C(CC1(C)C)C1=CCC3C4(C)CCC(OC5O[C@H](C(=O)O)[C@@H](O[C@@H]6O[C@H](CO)[C@@H](O)[C@H](O)[C@H]6O)[C@H](O)[C@H]5O[C@@H]5O[C@H](CO)C(O)[C@H](O)[C@H]5O)[C@](C)(CO)C4CCC3(C)[C@]1(C)C[C@H]2O` (some centres not stated), the z-score came to 2.95.

`CNCC[C@@H](Oc1cccc2ccccc12)c1cccs1` registered a z-score of 0.977.

As for `COc1c(O[C@@H]2O[C@H](CO)[C@@H](O)[C@H](O)[C@H]2O)cc2c(c1OC)-c1ccc(SC)c(=O)cc1[C@@H](NC(C)=O)CC2`, the z-score was determined as 0.151.

Compound `CC(C)CC(NP(=O)(O)OC1OC(C)C(O)C(O)C1O)C(=O)NC(Cc1c[nH]c2ccccc12)C(=O)O` (configuration not stated) gave a z-score of 0.685.

`O=C(NCCN1CCOCC1)c1cc(-c2ccccc2)cc(S(=O)(=O)N2CCSCC2)c1` registered a z-score of -0.421.

`COc1cccc2c1C(=O)c1c(O)c3c(c(O)c1C2=O)C[C@@](O)(C(=O)CO)C[C@@H]3O[C@@H]1C[C@H](N)[C@@H](O)[C@H](C)O1` gave a z-score of -1.72.

For the compound `N[C@@H]1CCCCN(c2c(F)cc3c(=O)c(C(=O)O)cn(C4CC4)c3c2Cl)C1`, the z-score is -0.618.

Consider `COc1cc(Br)c(C[N+]2(CCOCCC3CC[C@H]4C[C@@H]3C4(C)C)CCOCC2)cc1OC` (some centres not stated), for which the z-score worked out at 0.547.

`CCOc1ccccc1O[C@@H](c1ccccc1)[C@H]1CNCCO1` returned a z-score of -0.0896.

Regarding `CCOC(=O)c1nn(Cc2ccccn2)c2c1CN(Cc1ccc(NC(C)=O)s1)CC2`, the z-score is -0.0726.

Take `CO/N=C(\C(=O)N[C@@H]1C(=O)N2C(C(=O)OC(C)OC(C)=O)=C(COC(N)=O)CS[C@H]12)c1ccco1` (some centres not stated): the z-score was 0.0681.

Consider `C/C=C/C1=C(C(=O)O)N2C(=O)[C@@H](NC(=O)[C@H](N)c3ccc(O)cc3)[C@H]2SC1`, for which the z-score is -1.17.

`Cc1cc(=O)c(C(=O)N[C@@H](C(=O)N[C@@H]2C(=O)N3C(C(=O)O)=C(CSc4nnnn4C)CS[C@H]23)c2ccc(O)cc2)c[nH]1` showed a z-score of -0.0348.

Consider `COc1ccc(C[C@@H]2c3cc(OC)c(OC)cc3CC[N@+]2(C)CCC(=O)OCCCCCOC(=O)CC[N@@+]2(C)CCc3cc(OC)c(OC)cc3[C@H]2Cc2ccc(OC)c(OC)c2)cc1OC`, for which the z-score was -0.143.

Take `COC(=O)c1c(NC(=O)c2ccco2)c2cc(NC3CCOCC3)cnc2n1C`: the z-score was -0.251.

`CN1C[C@H](C(=O)N[C@]2(C)O[C@@]3(O)[C@@H]4CCCN4C(=O)[C@H](Cc4ccccc4)N3C2=O)CC2c3cccc4[nH]cc(c34)C[C@H]21` (mixture of isomers): the z-score was 0.764.

For the compound `CO[C@H]1/C=C/O[C@@]2(C)Oc3c(C)c(O)c4c(O)c(c(/C=N/N5CCN(C6CCCC6)CC5)c(O)c4c3C2=O)NC(=O)/C(C)=C\C=C\[C@H](C)[C@H](O)[C@@H](C)[C@@H](O)[C@@H](C)[C@H](OC(C)=O)[C@@H]1C`, the z-score was 0.251.

`COC(=O)c1c(NC(C)=O)c2cc(NC3CCOCC3)cnc2n1CCc1ccc(OC)cc1` came in with a z-score of 0.565.

For `C#C[C@]1(OC(C)=O)CC[C@H]2[C@@H]3CCC4=CC(=NO)CC[C@@H]4[C@H]3CC[C@@]21CC`, the z-score came out at 0.685.
